Compound activity: PubChem BioAssay, National Center for Advancing Translational Sciences (NCATS)
HttQ103 aggreg – qHTS Multiplex Assay to Identify Dual Action Probes in a Cell Model of Huntington: Aggregate Formation (GFP) | PC12 HttQ103-GFP aggregates, Acumen cytometry, 40 h | Potency, µM (highest dose often 46.1 µM), hits mostly inhibitors | 220,000 tested, 1.1% active; note: nearly all actives have a fitted effect of over 60% in size
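Huntingtin Q103 exon 1–GFP aggregates in induced PC12 cells (100 nM tebufenozide) were quantified by cytometry from lysates, with compounds dosed in titration.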
ATXN2 expr inh – Primary qHTS for Inhibitors of ATXN expression; HEK-293 ATXN2-luciferase reporter, luminescence, 24 h; Potency, µM (top dose mostly 57 µM), usual class: inhibitors; 360,000 tested, 0.72% active; AID 1745845, 2022; note: nearly all actives have a fitted effect of over 55% in size
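ATXN2-luciferase reporter cells (luciferase flanked by upstream and downstream ATXN2 gene portions) were treated 24 h at 37 °C with compounds at up to 57 uM. SteadyGlo luminescence gave expression; GF-AFC fluorescence gave viability.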
HepG2 tox – qHTS for Inhibitors of TGF-b: Cytotox Counterscreen | HepG2 CAGA-GFP viability, ATP luminescence, 18 h | 410,000 tested, 0.76% active | AID 588856, 2011 | Potency, µM (titrated, usually from 46.1 µM), actives largely listed as cytotoxic
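CellTiter-Glo luminescence gave cytotoxicity after 18 hours at 37 degrees C. The cells were HepG2 CAGA-GFP in 1% FBS DMEM, stimulated with 500 pg/mL TGF-beta after compound addition. %Activity was normalised to no-cell wells (complete cell-killing) and DMSO (no toxicity), and curves were fitted and classified.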
S2 tox – Viability Counterscreen for Primary qHTS for Inhibitors of ATXN expression; S2 cells (HEK-293 line with an ATXN2-luciferase reporter) viability, CellTiter-Fluor protease fluorescence, 24 h; Potency, µM (top dose mostly 56.7 µM), hits mostly cytotoxic; 400,000 tested, 0.49% active; AID 651635, 2014; note: nearly all actives have a fitted effect of over 40% in size
TGFb SMAD3 inh – qHTS for Inhibitors of TGF-b; HepG2 CAGA-GFP TGF-b/SMAD3 reporter, GFP fluorescence, 18 h; TGF-beta stimulated, 500 pg/mL final; Potency, µM (highest dose often 46.1 µM), actives largely listed as inhibitors; 410,000 tested, 1.2% active; AID 588855, 2011; note: nearly all actives have a fitted effect of over 65% in size
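HEPG2 CAGA-GFP reporter cells (1000/well, DMEM with 1% FBS) received compounds, then recombinant TGF-beta at 500 pg/mL final for 18 hours at 37 degrees C. Per-cell GFP summed per well was normalised to unstimulated and stimulated DMSO controls before curve fitting.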
HTT cytoprotect – qHTS Multiplex Assay to Identify Dual Action Probes in a Cell Model of Huntington: Cytoprotection (ATP). PC12 HTT-Q103 induced, cytoprotection, ATP luminescence, 40 h. Potency, µM (doses to about 56.4 µM), most hits filed as activators. 230,000 tested, 0.14% active. AID 1471, 2008; note: nearly all actives have a fitted effect of over 45% in size
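Huntington model: PC12 line, ecdysone-inducible HTTQ103 exon1–GFP, tebufenozide 100 nM. Test articles in a dose series. Endpoint luminescence from cellular ATP.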
Of the large screens only hits and unclear results are named; the others gave an inactive call; ! = not confirmed by another sample. Compounds with a hit are over-represented: about 2.8% of the library has one in this group of screens. Calls come from the whole dose curve; as a rule, active = well fitted curve in the direction sought with a large enough effect; inconclusive = small, poorly fitted or top-dose-only effect, or another doubt; inactive = no such curve, though single readings can be large; an effect the other way counts as inactive or inconclusive.

Nc1nc(Nc2ccccc2)nc(NCc2ccco2)c1[N+](=O)[O-]	S2 tox inconclusive
CCOC(=O)c1cccc(NC(=O)/C=C/c2cccc([N+](=O)[O-])c2)c1	HTT cytoprotect inconclusive (no result: HttQ103 aggreg)
OCCn1cc(-c2ccc3c(c2)CCC3=NO)c(-c2ccncc2)n1	none (no result: HttQ103 aggreg, HepG2 tox, S2 tox, TGFb SMAD3 inh, HTT cytoprotect)
CCOc1cccc(CNc2ccc(O)cc2)c1OCc1ccccc1Cl	ATXN2 expr inh 11µM!, HepG2 tox 16µM!, S2 tox 13µM!, TGFb SMAD3 inh 13µM
COc1ccccc1N1CCN(CC(O)COc2ccc(C)cc2C(C)(C)C)CC1 (stereo unspecified)	HepG2 tox 15.8µM, TGFb SMAD3 inh inconclusive (no result: HttQ103 aggreg, ATXN2 expr inh, S2 tox, HTT cytoprotect)
Nc1cc2nsnc2cc1Br	TGFb SMAD3 inh 11.2µM
COc1ccccc1C1CN(Cc2ccc(Sc3nncn3C)o2)Cc2ccccc2O1 (stereo unspecified)	none (no result: HttQ103 aggreg, ATXN2 expr inh, HepG2 tox, TGFb SMAD3 inh, HTT cytoprotect)
CCc1nc2c(OCc3ccc(Cl)cc3Cl)cccn2c1N(C)C(C)=O	ATXN2 expr inh 17.8µM, TGFb SMAD3 inh inconclusive (no result: HttQ103 aggreg, S2 tox, HTT cytoprotect)
CC(C)(C)n1ncc2c(=O)n(Cc3ccc(Cl)c(F)c3)cnc21	none (no result: HttQ103 aggreg, ATXN2 expr inh, S2 tox, HTT cytoprotect)
CCOc1ccc(Nc2ncnc3ccc([N+](=O)[O-])cc23)cc1	HttQ103 aggreg 7.94µM
O=C(Nc1cccc(C(=O)O)c1)Nc1ccc2c(c1)OCO2	ATXN2 expr inh 5µM (no result: HttQ103 aggreg, HTT cytoprotect)
CCCN1CCC(=O)N(C(CSc2ccc(OC)cc2)c2ccccc2)CC1 (stereo unspecified)	TGFb SMAD3 inh inconclusive (no result: HttQ103 aggreg, ATXN2 expr inh, S2 tox, HTT cytoprotect)
COc1cccc(C2C3=C(N=c4s/c(=C\c5ccc(O)cc5)c(=O)n42)c2ccccc2CC3)c1OC (stereo unspecified)	HTT cytoprotect inconclusive
Cc1cccnc1-c1cccc2c1OC(CNC(=O)C(=O)c1ccccc1)C2 (stereo unspecified)	none (no result: HttQ103 aggreg, ATXN2 expr inh, HepG2 tox, TGFb SMAD3 inh, HTT cytoprotect)
Clc1cccc(CN2CCc3c([nH]c4ccccc34)C2)c1	ATXN2 expr inh inconclusive (no result: HttQ103 aggreg, HTT cytoprotect)
O=C(O)c1ccc(-c2nc(-c3ccccc3Cl)cs2)cc1	none
Cc1ccc2c(c1)c1c(n2CC(O)Cn2c(C)nc3ccccc32)CCCC1 (stereo unspecified)	ATXN2 expr inh inconclusive, S2 tox 32µM, TGFb SMAD3 inh inconclusive
c1ccc(-c2nc3cc4ccccc4cc3[nH]2)nc1	HepG2 tox 8.9µM
COc1ccccc1Nc1c2c(nc3ccc(NC(=O)c4ccc(OC)c(OC)c4)cc13)CCCC2	ATXN2 expr inh inconclusive, HepG2 tox 22.4µM, S2 tox 25.1µM, TGFb SMAD3 inh inconclusive (no result: HttQ103 aggreg, HTT cytoprotect)
CCCCC/C=C\C=C\[C@H](O)CCCCCCCC(=O)O	none (no result: HttQ103 aggreg, ATXN2 expr inh, HepG2 tox, S2 tox, TGFb SMAD3 inh)
O=C(O)c1cccc(COc2ccccc2Cl)c1	ATXN2 expr inh 0.708µM
Cc1nc2c(C(=O)NCCc3ccc(Cl)cc3)cnn2c(C)c1Cc1ccc(F)cc1	TGFb SMAD3 inh 7.1µM (no result: HttQ103 aggreg, ATXN2 expr inh, S2 tox, HTT cytoprotect)
CC(C)=CCc1cc([C@@H]2CC(=O)c3ccc(O)c(CC=C(C)C)c3O2)ccc1O	ATXN2 expr inh inconclusive, S2 tox inconclusive, TGFb SMAD3 inh 12.6µM (no result: HttQ103 aggreg, HTT cytoprotect)
O=C1N[C@@H](c2ccccc2)COC(=O)[C@@H](Cc2ccc(F)cc2)C/C=C\C[C@H]1CC(=O)N(CCO)Cc1ccccc1	ATXN2 expr inh inconclusive, S2 tox inconclusive, TGFb SMAD3 inh inconclusive (no result: HttQ103 aggreg, HTT cytoprotect)
O=C(c1ccc(-c2ccc(Cl)cc2)o1)N1CCN(c2ccc([N+](=O)[O-])cc2Cl)CC1	HttQ103 aggreg 7.08µM, ATXN2 expr inh inconclusive, TGFb SMAD3 inh inconclusive
C[C@H]1CN([C@@H](C)CO)C(=O)Cc2cc(NS(C)(=O)=O)ccc2O[C@@H]1CN(C)Cc1ccc(Cl)c(Cl)c1	S2 tox inconclusive, TGFb SMAD3 inh 11µM (no result: HttQ103 aggreg, HTT cytoprotect)
CC(=O)Nc1sc2c(c1-c1nc3ccccc3s1)CN(C(C)C)CC2	ATXN2 expr inh 3.5µM (no result: HttQ103 aggreg, HTT cytoprotect)
COc1ccccc1CN1C[C@@H]2C[C@@H](c3ccccc3C)N3CCC[C@@]23C1=O	none (no result: ATXN2 expr inh)
COc1ccccc1Nc1nn2c(=O)c3ccc(C(=O)NCc4ccc(F)cc4)cc3nc2s1	ATXN2 expr inh inconclusive, HepG2 tox 3.98µM, S2 tox inconclusive, TGFb SMAD3 inh 3.16µM (no result: HttQ103 aggreg, HTT cytoprotect)
CC(C)C[C@@H](CO)N(Cc1ccccc1)S(=O)(=O)N(Cc1ccccc1)[C@H](CO)CC(C)C	ATXN2 expr inh inconclusive, S2 tox inconclusive, TGFb SMAD3 inh 11µM! (no result: HttQ103 aggreg, HTT cytoprotect)
